# Results: the supplement of paper PMC7366291
# Structures can show the parent of a compound that is named as a salt. ± gives the standard deviation of the averaged measurements.
# System: Danio rerio Tg(wt1b:EGFP) embryo, pronephros
# Test: glomerular width (mean of left and right), fold change vs DMSO control; higher = wider glomerulus
# Conditions: 25 µM; exposure: 24-48 hpf
# How it was run: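 Distances and angles describing the pronephros were computed by a Fiji macro from 16 reference points set manually on maximum projections of dorsal images. These images came from dechorionated Tg(wt1b:EGFP) zebrafish embryos held in agarose-filled 96-well plates after exposure to 25 μM compound in 0.5% DMSO, in HEPES-buffered E3 with 0.003% PTU, from 24 to 48 hpf at 28.5°C. Any value more than 2 SD from the feature mean was excluded. Features are stated as fold change relative to the mean of same-day DMSO-treated embryos.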
row,SMILES,glomerular width
1,CCN(CC)C(=O)/C(C#N)=C/c1cc(O)c(O)c([N+](=O)[O-])c1 [Entacapone],0.938 ± 0.17
2,O=C1CN(/N=C/c2ccc(-c3ccc([N+](=O)[O-])cc3)o2)C(=O)N1 [Dantrolene sodium salt],0.974 ± 0.084
3,CN(C)CCC=C1c2ccccc2CCc2ccccc21 [Amitryptiline hydrochloride],0.973 ± 0.14
4,CC(C)(C)NCC(O)c1cc(O)cc(O)c1 (stereo not drawn) [Terbutaline hemisulfate],1 ± 0.029
5,COc1ccccc1OCCNCC(O)COc1cccc2[nH]c3ccccc3c12 (stereo not drawn) [Carvedilol],1.048 ± 0.0037
6,CCN1CC(CCN2CCOCC2)C(c2ccccc2)(c2ccccc2)C1=O (stereo not drawn) [Doxapram hydrochloride],0.981 ± 0.0026
7,N=C(N=C(N)N)N1CCOCC1 [Moroxidine hydrochloride],1.07 ± 0.049
8,CCn1nc(C(=O)O)c(=O)c2cc3c(cc21)OCO3 [Cinoxacin],0.979 ± 0.031
9,CCCCc1ccc2[nH]c(NC(=O)OC)nc2c1 [Parbendazole],0.5042 ± 0.0026
10,CO[C@H]1/C=C/O[C@@]2(C)Oc3c(C)c(O)c4c(c3C2=O)C2=NC3(CCN(CC(C)C)CC3)NC2=C(NC(=O)/C(C)=C\C=C\[C@H](C)[C@H](O)[C@@H](C)[C@@H](O)[C@@H](C)[C@H](OC(C)=O)[C@@H]1C)C4=O [Rifabutin],0.94 ± 0.1
11,C=CC1=C(C(=O)O)N2C(=O)[C@@H](NC(=O)/C(=N\OCC(=O)O)c3csc(N)n3)[C@H]2SC1 [Cefixime],1 ± 0.014
12,CC(C)(C)C(=O)OCOC(=O)[C@@H]1N2C(=O)[C@@H](NC(=O)[C@H](N)c3ccccc3)[C@H]2SC1(C)C [Pivampicillin],1 ± 0.011
13,NNC(=O)c1ccncc1 [Isoniazid],1.09 ± 0.032

# System: Danio rerio Tg(wt1b:EGFP) embryo, pronephros
# Test: fraction of imaged embryos annotated as normal kidney; higher = less nephrotoxic; extreme values may be limits of the assay
# Conditions: 25 µM; exposure: 24-48 hpf
# How it was run: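 Dechorionated Tg(wt1b:EGFP) zebrafish embryos were exposed in 12-well plates to 25 μM compound in 0.5% DMSO, 5 mM HEPES-buffered E3 with 0.003% PTU, from 24 to 48 hpf at 28.5°C. Tricaine-anaesthetised larvae were oriented dorsally in agarose-filled 96-well plates, and pronephroi were imaged by widefield fluorescence (470 nm, 10 z-slices). Each embryo was manually annotated from maximum projections. The read-out is the fraction of embryos per treatment assigned to the normal-kidney category.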
row,SMILES,fraction of imaged embryos annotated as normal kidney
1,CC(=O)CC(c1ccc([N+](=O)[O-])cc1)c1c(O)c2ccccc2oc1=O (stereo not drawn) [Acenocoumarol],0.8
2,COC(=O)Nc1nc2cc(Sc3ccccc3)ccc2[nH]1 [Fenbendazole],0
3,O=c1[nH]c(=O)n(C2CCCO2)cc1F (stereo not drawn) [Tegafur],0.917
4,CCN1C(=O)NC(c2ccccc2)C1=O (stereo not drawn) [Ethotoin],0.917
5,Nc1ccc(S(=O)(=O)c2ccc(N)cc2)cc1 [Dapsone],0.5
6,Cn1c([N+](=O)[O-])cnc1COC(N)=O [Ronidazole],0.75
7,Cc1noc(NS(=O)(=O)c2ccc(N)cc2)c1C [Sulfisoxazole],0.75
8,Nc1ncn(C2OC(CO)C(O)C2O)c(=O)n1 (stereo not drawn) [Azacytidine-5],1
9,Cc1ccc(S(=O)(=O)NC(=O)NN2CC3CCCC3C2)cc1 (stereo not drawn) [Gliclazide],0.917
10,NC[C@H]1O[C@H](O[C@H]2[C@H](O[C@@H]3O[C@H](CO)[C@@H](O)[C@H]3O)[C@@H](O)[C@H](N)C[C@@H]2N)[C@H](N)[C@@H](O)[C@@H]1O [Ribostamycin sulfate salt],0.833
11,Cc1ccc(S(=O)(=O)NC(=O)NN2CCCCCC2)cc1 [Tolazamide],0.917
12,CCN(CC)Cc1cc(Nc2ccnc3cc(Cl)ccc23)ccc1O [Amodiaquin dihydrochloride dihydrate],0.917
13,CS(=O)(=O)c1ccc([C@@H](O)[C@@H](CF)NC(=O)C(Cl)Cl)cc1 [Florfenicol],1
14,C[C@]12C=CC(=O)C=C1CC[C@@H]1[C@@H]2[C@@H](O)C[C@@]2(C)[C@H]1CC[C@]2(O)C(=O)CO [Prednisolone],0.75
15,COc1cc(N)c(Cl)cc1C(=O)NC1CCN(Cc2ccccc2)CC1 [Clebopride maleate],0.917
16,NS(=O)(=O)c1cc(Cl)c(Cl)c(S(N)(=O)=O)c1 [Dichlorphenamide],0.727
17,CCC1NC(=O)c2cc(S(N)(=O)=O)c(Cl)cc2N1 (stereo not drawn) [Quinethazone],0.909
18,CC(C)C(=O)Nc1ccc([N+](=O)[O-])c(C(F)(F)F)c1 [Flutamide],0.667
19,CNCCCC1c2ccccc2C=Cc2ccccc21 [Protriptyline hydrochloride],0.75
20,COc1ccc(CN2CCN(C(c3ccc(F)cc3)c3ccc(F)cc3)CC2)c(OC)c1OC [Lomerizine hydrochloride],0.583

row,SMILES,fraction of imaged embryos annotated as normal kidney
1,c1ccc2[nH]c(-c3cscn3)nc2c1 [Tiabendazole],0.667
2,O=C1CN(/N=C/c2ccc([N+](=O)[O-])o2)C(=O)N1 [Nitrofurantoin],0.833
3,COc1cc2nc(N3CCN(C(=O)c4ccco4)CC3)nc(N)c2cc1OC [Prazosin hydrochloride],0.917
4,C[C@H](CCC(=O)O)[C@H]1CC[C@H]2[C@@H]3[C@@H](O)C[C@@H]4C[C@H](O)CC[C@]4(C)[C@H]3CC[C@]12C [Urosiol],0.583
5,CC(C)(Oc1ccc(Cl)cc1)C(=O)O [Clofibric acid],0.667
6,CCCc1nc2c(C)cc(-c3nc4ccccc4n3C)cc2n1Cc1ccc(-c2ccccc2C(=O)O)cc1 [Telmisartan],0.75
7,CN(C)c1ccc(O)c2c1C[C@H]1C[C@H]3[C@H](N(C)C)C(O)=C(C(N)=O)C(=O)[C@@]3(O)C(O)=C1C2=O [Minocycline hydrochloride],0.8
8,CCN(CC)C(=O)/C(C#N)=C/c1cc(O)c(O)c([N+](=O)[O-])c1 [Entacapone],0.583
9,O=C1CN(/N=C/c2ccc(-c3ccc([N+](=O)[O-])cc3)o2)C(=O)N1 [Dantrolene sodium salt],0.833
10,CN(C)CCC=C1c2ccccc2CCc2ccccc21 [Amitryptiline hydrochloride],0.917
11,CC(C)(C)NCC(O)c1cc(O)cc(O)c1 (stereo not drawn) [Terbutaline hemisulfate],0.75
12,COc1ccccc1OCCNCC(O)COc1cccc2[nH]c3ccccc3c12 (stereo not drawn) [Carvedilol],0.8
13,CCN1CC(CCN2CCOCC2)C(c2ccccc2)(c2ccccc2)C1=O (stereo not drawn) [Doxapram hydrochloride],0.833
14,N=C(N=C(N)N)N1CCOCC1 [Moroxidine hydrochloride],0.75
15,CCn1nc(C(=O)O)c(=O)c2cc3c(cc21)OCO3 [Cinoxacin],0.8
16,CCCCc1ccc2[nH]c(NC(=O)OC)nc2c1 [Parbendazole],0
17,CO[C@H]1/C=C/O[C@@]2(C)Oc3c(C)c(O)c4c(c3C2=O)C2=NC3(CCN(CC(C)C)CC3)NC2=C(NC(=O)/C(C)=C\C=C\[C@H](C)[C@H](O)[C@@H](C)[C@@H](O)[C@@H](C)[C@H](OC(C)=O)[C@@H]1C)C4=O [Rifabutin],0.583
18,C=CC1=C(C(=O)O)N2C(=O)[C@@H](NC(=O)/C(=N\OCC(=O)O)c3csc(N)n3)[C@H]2SC1 [Cefixime],0.75
19,CC(C)(C)C(=O)OCOC(=O)[C@@H]1N2C(=O)[C@@H](NC(=O)[C@H](N)c3ccccc3)[C@H]2SC1(C)C [Pivampicillin],1
20,NNC(=O)c1ccncc1 [Isoniazid],1
